Structures can show the parent of a compound that is named as a salt.
Experiments:
Assay in all cases: Euclidean distance of Cell Painting phenotypic profile (signed KS, 77 features) to DMSO centroid (dimensionless distance); 5 or 10 uM (library dependent); higher = stronger phenotypic change vs DMSO (phenoactivity)
Details in all cases: 48 h
786-O = test system: 786-O
Method in brief: (§1)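 Phenoactivity is defined as the Euclidean distance from a compound profile to the median vehicle profile. Each profile comprised 77 Harmony features, scored as signed Kolmogorov-Smirnov statistics versus same-plate vehicle wells, then plate-position corrected, correlation-weighted and replicate-averaged at the top dose. Five cancer lines and one healthy fibroblast line were exposed to library compounds for 48 h at 10 or 5 uM (0.1% DMSO final).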

A549 = test system: A549
Method in brief: as §1

DU145 = test system: DU145
Method in brief: as §1

FB = test system: FB
Method in brief: as §1

HEPG2 = test system: HEPG2
Method in brief: as §1

OVCAR4 = test system: OVCAR4
Method in brief: as §1

| SMILES | Euclidean distance (786-O) | Euclidean distance (A549) | Euclidean distance (DU145) | Euclidean distance (FB) | Euclidean distance (HEPG2) | Euclidean distance (OVCAR4) |
| --- | --- | --- | --- | --- | --- | --- |
| Cc1cnc(CNC(=O)c2c(=O)c3ccc(N4CCCN(C)CC4)nc3n3c2sc2ccccc23)cn1 | 2.93 | 3.26 | 2.7 | 3.86 | 2.18 | 3.31 |
| C#Cc1cccc(Nc2ncnc3cc(OCCOC)c(OCCO)cc23)c1 | 1.88 | 1.49 | 1.82 | 2.87 | 1.07 | 2.03 |
| CCOc1ccc(Cc2cc([C@@H]3O[C@H](CO)[C@@H](O)[C@H](O)[C@H]3O)ccc2Cl)cc1 [Dapagliflozin] | 1.1 | 1.19 | 1.1 | 1.39 | 0.432 | 1.01 |
| NS(=O)(=O)c1cc2c(cc1C(F)(F)F)NC(Cc1ccccc1)NS2(=O)=O (stereo not drawn) [Bendroflumethiazide] | 0.918 | 0.995 | 1.62 | 1.34 | 1.05 | 2.02 |
| CS(=O)(=O)N1CCN(Cc2cc3nc(-c4cccc5[nH]ncc45)nc(N4CCOCC4)c3s2)CC1 | 2.85 | 2.71 | 1.63 | 2.18 | 1.4 | 1.83 |
| Cc1c(C(=O)Nc2ccc(N3C[C@@H](C)O[C@@H](C)C3)nc2)cccc1-c1ccc(OC(F)(F)F)cc1 [LDE225 (NVP-LDE225.Erismodegib)] | 0.757 | 1.2 | 0.747 | 0.782 | 1.4 | 1.38 |
| CN(C)C(=O)N[C@H]1CC[C@H](CCN2CCN(c3cccc(Cl)c3Cl)CC2)CC1 [Cariprazine HCl] | 1.25 | 1.41 | 1.47 | 1.58 | 1.63 | 0.982 |
| CCCCN1CCCCC1C(=O)Nc1c(C)cccc1C (stereo not drawn) [Bupivacaine HCl] | 1.38 | 0.594 | 1.45 | 0.904 | 0.991 | 1.15 |
| OCC1=C[C@@H](O)[C@@H]2C=CO[C@@H](O[C@@H]3O[C@H](CO)[C@@H](O)[C@H](O)[C@H]3O)[C@H]12 [Aucubin] | 0.893 | 0.414 | 2.53 | 0.949 | 0.503 | 1.5 |
| CO/N=C(\C(=O)N[C@@H]1C(=O)N2C(C(=O)O)=C(CSc3nc(C)c(CC(=O)O)s3)CS[C@H]12)c1csc(N)n1 [Cefodizime Sodium] | 0.755 | 1.08 | 1.48 | 0.804 | 0.792 | 0.754 |
| NC(=O)c1cccc2cn(-c3ccc([C@@H]4CCCNC4)cc3)nc12 [Niraparib (MK-4827) tosylate] | 2.41 | 2.21 | 1.59 | 2.49 | 2.86 | 1.92 |
| Cc1cc2c(F)c(Oc3ncnn4cc(OC[C@@H](C)O)c(C)c34)ccc2[nH]1 | 2.22 | 1.25 | 1.36 | 1.71 | 1.24 | 1.6 |
| CC[C@@H](Nc1c(Nc2cccc(C(=O)N(C)C)c2O)c(=O)c1=O)c1ccc(C)o1 | 1.24 | 0.692 | 0.995 | 0.605 | 0.633 | 0.96 |
| CCNC(=O)[C@@H]1CCCN1C(=O)[C@H](CCCNC(=N)N)NC(=O)[C@H](CC(C)C)NC(=O)[C@@H](CC(C)C)NC(=O)[C@H](Cc1ccc(O)cc1)NC(=O)[C@H](CO)NC(=O)[C@H](Cc1c[nH]c2ccccc12)NC(=O)[C@H](Cc1c[nH]cn1)NC(=O)[C@@H]1CCC(=O)N1 [Leuprorelin Acetate] | 1.85 | 1 | 1.17 | 0.933 | 0.582 | 0.958 |
| COCC(=O)Nc1cc(Sc2ccccc2)ccc1N=C(NC(=O)OC)NC(=O)OC [Febantel] | 0.969 | 0.892 | 0.944 | 1.06 | 1.09 | 1.15 |
| C[C@H]1O[C@@H](O[C@H]2[C@@H](O)C[C@H](O[C@H]3[C@@H](O)C[C@H](O[C@H]4CC[C@@]5(C)[C@H](CC[C@@H]6[C@@H]5C[C@@H](O)[C@]5(C)[C@@H](C7=CC(=O)OC7)CC[C@]65O)C4)O[C@@H]3C)O[C@@H]2C)C[C@H](O)[C@@H]1O [Digoxin] | 6.92 | 5.56 | 6.87 | 4.48 | 3.09 | 6.68 |
| CNCc1ccc(-c2cc(-c3nc(-c4ccc(S(=O)(=O)C(C)C)cc4)cnc3N)on2)cc1 | 3.55 | 3.91 | 3.77 | 4.87 | 3.55 | 4.32 |
| O=C(O)c1cc(-c2ccc(F)cc2F)ccc1O [Diflunisal] | 1.47 | 0.745 | 1.05 | 1.06 | 0.706 | 1.71 |
| CNC(=O)CN1CCC(Oc2cc3c(Nc4cccc(Cl)c4F)ncnc3cc2OC)CC1 [Sapitinib (AZD8931)] | 1.67 | 3.03 | 2.21 | 2.79 | 1.18 | 3.03 |
| NC(=O)OCC(COC(N)=O)c1ccccc1 [Felbamate] | 1.13 | 0.883 | 0.57 | 1.58 | 0.405 | 0.882 |
| O=C(O)C(Cc1c[nH]c2ccccc12)N1C(=O)c2ccccc2C1=O (stereo not drawn) | 0.991 | 0.979 | 0.681 | 0.852 | 0.417 | 0.641 |
| COCC(=O)Nc1c(I)c(C(=O)NCC(O)CO)c(I)c(C(=O)N(C)CC(O)CO)c1I (stereo not drawn) [Iopromide] | 1.53 | 0.999 | 0.749 | 1.04 | 0.445 | 1.07 |
| NC(=O)N[C@@H](CCC(=O)O)C(=O)O [Carglumic Acid] | 1.22 | 0.653 | 0.949 | 1.06 | 0.389 | 0.68 |

From the supplement of paper PMC10127200
